# Experimental data as given in PubChem BioAssay (Tox21).
# Values joined by “and” are separate entries in the source; they are usually repeats but may differ in a detail not shown here. Identical values can stand only once. Records with an inconclusive call do not appear. A call without a number means that no potency is given here. Where a structure was tested more than once in an assay, its records may differ in their call. Active and inactive are the calls of the source. Unless noted, the call rests on the fitted dose curve; in most records, active means well fitted curve in the direction sought with a large enough effect in the repeat runs; inconclusive means weak or mixed curves; inactive means no such curve, though single readings can be large; an effect the other way counts as inactive or inconclusive.
# Key:
# [1] = target: Thyrotropin receptor (Homo sapiens) (UniProt P16473); assay: qHTS assay to identify small molecule antagonists of the thyroid stimulating hormone receptor (TSHR) signaling pathway (AID 1259385; calls by dose curve; further: nearly all actives have a fitted effect of over 20% in size)
# Procedure, shortened: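 TSHR-HEK293 cells (800/well) plated 18 h, then compounds with Ro20-1724 and TSH at 1.5 ng/mL final, 30 min at room temperature. cAMP quantified by HTRF (cAMP-d2/anti-cAMP-cryptate, 1 h); 15 concentrations in triplicate.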
# [2] = qHTS assay to identify small molecule agonists of the estrogen receptor alpha (ER-alpha) signaling pathway in the presence of an antagonist - cell viability counter screen (AID 1259386);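 further: series mostly up to about 92 µM; cells exposed to compounds for 22 h at 37 °C before the viability read; nearly all actives have a fitted effect of over 30% in size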
# Procedure, shortened: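 Viability counter screen using VM7Luc4E2 (full-length ER-alpha, four ERE-luciferase). The cells were treated with compounds alongside ICI-182,780 10.0nM for 22hr, and live-cell protease fluorescence was quantified with CellTiter-Fluor.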
# [3] = target: Progesterone receptor (Homo sapiens) (UniProt P06401); assay: qHTS assay to identify small molecule agonists of the progesterone receptor (PR) signaling pathway (AID 1346784; calls by dose curve; further: nearly all actives have a fitted effect of over 30% in size)
# Procedure, shortened: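 Fluorescence from LiveBLAzer B/G FRET substrate cleavage (2 hr, RT) reported PR activation in PR-UAS-bla HEK 293T cells treated 16 hr at 37C/5% CO2 with compounds; medium contained 2% charcoal-stripped FBS.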
# [4] = target: Progesterone receptor (Homo sapiens) (UniProt P06401); assay: qHTS assay to identify small molecule antagonists of the progesterone receptor (PR) signaling pathway (AID 1346795; active means well fitted inhibition curve with a large enough effect in the signal ratio in the repeat runs, not every such curve was filed as active; the % refers to the signal ratio)
# Procedure, shortened: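 Fluorescence intensity measured 2 hr after adding beta-lactamase FRET substrate to PR-UAS-bla HEK293T cells that had been co-treated 16 hr with compound and 1 nM R5020 (final concentration) in 2% charcoal-stripped FBS.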
# [5] = qHTS assay to identify small molecule agonists of the progesterone receptor (PR) signaling pathway - cell viability counter screen (AID 1346799; calls by dose curve; further: nearly all actives have a fitted effect of over 45% in size)
# Procedure, shortened: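 In parallel with the beta-lactamase readout, cytotoxicity toward PR-UAS-bla HEK293T cells was measured by CellTiter-Glo luminescence following 16 hr compound incubation in 2% charcoal-stripped FBS medium.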
# [6] = qHTS assay to identify small molecule antagonists of the TGF-beta/Smad signaling pathway - cell viability counter screen (AID 1346824); further: nearly all actives have a fitted effect of over 50% in size
# Procedure, shortened: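 SBE-bla HEK 293T cells, incubated overnight, then compound plus 0.25 ng/mL TGF-beta1 (stock added) for 5 hr at 37 C. Viability was read in the same wells by CellTiter-Glo luminescence after 30 min at room temperature.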
# [7] = qHTS assay to identify small molecule agonists of the TGF-beta/Smad signaling pathway - cell viability counter screen (AID 1346829); further: top concentration of the series differs between compounds; nearly all actives have a fitted effect of over 45% in size
# Procedure, shortened: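 SBE-bla HEK 293T cells plated overnight, compound exposure 5 hr at 37 C. Viability read in the same wells by CellTiter-Glo luminescence after 30 min at room temperature, following the beta-lactamase read.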
# [8] = target: Thyrotropin-releasing hormone receptor (Homo sapiens) (UniProt P34981); assay: qHTS assay to identify small molecule antagonists of the thyrotropin-releasing hormone receptor (TRHR) signaling pathway (AID 1346877; active means well fitted inhibition curve with a large enough effect in the repeat runs, not every such curve was filed as active; further: series mostly up to about 51 µM)
# Procedure, shortened: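 Following an 18 h incubation at 37 °C and a 2 h calcium dye load, TRHR-HEK293 cells were exposed to compound (5 min, room temperature) and challenged with TRH, 1 nM final.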
# [9] = target: Thyrotropin-releasing hormone receptor (Homo sapiens) (UniProt P34981); assay: qHTS assay to identify small molecule agonists of the thyrotropin-releasing hormone receptor (TRHR) signaling pathway (AID 1346891; calls by dose curve;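 further: HEK293 cells expressing TRHR with calcium dye readout; series mostly up to about 58 µM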)
# Procedure, shortened: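 Compounds were tested as agonists at 15 concentrations, in triplicate, on TRHR-Hek293 cells; calcium-sensitive dye fluorescence was recorded for 3 min following addition.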
# [10] = Human pregnane X receptor (PXR) small molecule agonists, qHTS cell viability counter screen (AID 1346977); further: nearly all actives have a fitted effect of over 50% in size; further: potency means the concentration at half of the fitted maximal effect
# Procedure, shortened: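 Viability counter screen: CellTiter-Fluor signal in PXR-Luc HepG2 cells, 24hr compound exposure, 37C, 5% CO2.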
# [11] = Caspase-3/7 induction in HepG2 cells by small molecules, qHTS assay (AID 1346978); further: nearly all actives have a fitted effect of over 15% in size; further: potency means the concentration at half of the fitted maximal effect
# Procedure, shortened: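 Wild-type HepG2 cells, 2,000/well, settled 5 hr at 37 C and 5% CO2, then compound-treated for 17 hr; caspase-3/7 activity read by luminescent Caspase-Glo 3/7 after 30 min at room temperature.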
# [12] = Caspase-3/7 induction in CHO-K1 cells by small molecules, qHTS cell viability counter screen (AID 1346979); further: nearly all actives have a fitted effect of over 35% in size; further: potency means the concentration at half of the fitted maximal effect
# Procedure, shortened: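 Viability readout by fluorescence (CellTiter-Fluor) on wild-type CHO-K1 cells exposed for 16hr at 37C and 5% CO2 to compounds delivered in DMSO; reagent incubated 1hr before reading.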
# [13] = Caspase-3/7 induction in CHO-K1 cells by small molecules, qHTS assay (AID 1346980); further: nearly all actives have a fitted effect of over 15% in size
# Procedure, shortened: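 Wild-type CHO-K1 cells exposed to compounds for 17hr at 37 C, 5% CO2. Caspase-3/7 activity then measured by Caspase-Glo 3/7 luminescence after 30min at room temperature.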
# [14] = Caspase-3/7 induction in HepG2 cells by small molecules, qHTS cell viability counter screen (AID 1346981); further: series mostly up to about 92 µM; nearly all actives have a fitted effect of over 30% in size
# Procedure, shortened: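 Viability determined by CellTiter-Fluor fluorescence in HepG2 wells also used for the luminescent Caspase-Glo 3/7 read. Compounds were present for 16 hr at 37 C, 5% CO2 before reagent addition.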
# [15] = target: Nuclear receptor subfamily 1 group I member 2 (Homo sapiens) (UniProt O75469); assay: Human pregnane X receptor (PXR) small molecule agonists, qHTS assay (AID 1346982); further: nearly all actives have a fitted effect of over 35% in size; further: potency means the concentration at half of the fitted maximal effect
# Procedure, shortened: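 Compound-induced hPXR transactivation of a CYP3A4 luciferase reporter was scored in HepG2 PXR-Luc cells over 24 hr at 37 C, 5% CO2, by luminescence.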
# [16] = target: Nuclear receptor subfamily 1 group I member 2 (Rattus norvegicus) (UniProt Q9R1A7); assay: Rat pregnane X receptor (rPXR) activation by small molecules, qHTS assay (AID 1346983); conditions: rPXR luciferase reporter cells, One-Glo luminescence, 24 h; stronger effect = higher value; further: nearly all actives have a fitted effect of over 20% in size
# Procedure, shortened: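 Cell-based rPXR activation assay: rPXR cells, 2,000 per well, rested 5hr at 37 C, then exposed to compounds in DMSO for 24 hr at 37 C. Luciferase activity read by One-Glo luminescence after 30 min at room temperature.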
# [17] = target: Nuclear receptor subfamily 1 group I member 2 (Homo sapiens) (UniProt O75469); assay: CYP3A4 induction through human pregnane X receptor (PXR) by small molecules, qHTS assay (AID 1346984); further: nearly all actives have a fitted effect of over 40% in size
# Procedure, shortened: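 Readings come from a luciferase reporter: DPX-2 cells, which are HepG2 cotransfected with PXR and a CYP3A4-promoter construct, were exposed to test compounds for 24 h at 37C before One-Glo detection.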
# [18] = target: Nuclear receptor subfamily 1 group I member 2 (Homo sapiens) (UniProt O75469); assay: Human pregnane X receptor (PXR) activation by small molecules, qHTS assay (AID 1346985); further: nearly all actives have a fitted effect of over 40% in size
# Procedure, shortened: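 DPX-2 cells (HepG2 co-transfected with a PXR response element and a CYP3A4-promoter luciferase construct) were seeded at 2,000 per well, rested 5 hr at 37C, then exposed to DMSO-dissolved compounds for 24 hr. Activation was read as luciferase luminescence.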
# [19] = qHTS assay to identify small molecule antagonists of the progesterone receptor (PR) signaling pathway - cell viability counter screen (AID 1346798); further: series mostly up to about 92 µM; nearly all actives have a fitted effect of over 50% in size
# Procedure, shortened: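 CellTiter-Glo luminescence; PR-UAS-bla HEK293T, 3,000 cells/well; compound + R5020, 16 hr, 37C/5% CO2; 30 min RT before read.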
# [20] = qHTS assay to identify small molecule agonists of the TGF-beta/Smad signaling pathway (AID 1346859; active means well fitted activation curve with a large enough effect in the signal ratio in the repeat runs, not every such curve was filed as active; the % refers to the signal ratio; further: series mostly up to about 77 µM)
# Procedure, shortened: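 After overnight seeding, SBE-bla HEK 293T cells are dosed with compounds in DMSO and kept 5 hr at 37 C, 5% CO2. LiveBLAzer-type FRET substrate is then applied for 2 hr at room temperature.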
# Thyrotropin receptor (Homo sapiens), sequence (P16473 whole entry, looked up): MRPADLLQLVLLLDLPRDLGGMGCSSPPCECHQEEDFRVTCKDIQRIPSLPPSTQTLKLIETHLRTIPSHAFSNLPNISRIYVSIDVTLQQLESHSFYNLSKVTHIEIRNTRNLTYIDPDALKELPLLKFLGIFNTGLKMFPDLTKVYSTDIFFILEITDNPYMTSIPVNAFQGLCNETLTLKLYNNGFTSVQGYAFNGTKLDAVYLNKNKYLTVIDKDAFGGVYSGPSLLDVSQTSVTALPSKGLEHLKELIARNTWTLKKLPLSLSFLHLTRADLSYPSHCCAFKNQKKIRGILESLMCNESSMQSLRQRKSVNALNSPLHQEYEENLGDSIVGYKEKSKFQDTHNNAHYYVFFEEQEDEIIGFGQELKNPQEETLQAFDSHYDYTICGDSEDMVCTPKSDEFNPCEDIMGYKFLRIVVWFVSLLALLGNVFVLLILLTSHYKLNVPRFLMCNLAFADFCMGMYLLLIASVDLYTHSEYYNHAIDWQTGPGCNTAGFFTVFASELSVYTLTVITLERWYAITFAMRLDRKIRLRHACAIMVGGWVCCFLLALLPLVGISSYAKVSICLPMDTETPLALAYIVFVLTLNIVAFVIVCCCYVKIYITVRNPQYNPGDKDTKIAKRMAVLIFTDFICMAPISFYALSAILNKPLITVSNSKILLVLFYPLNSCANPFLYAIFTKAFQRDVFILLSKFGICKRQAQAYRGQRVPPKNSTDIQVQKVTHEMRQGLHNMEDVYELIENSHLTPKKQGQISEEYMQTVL
# Nuclear receptor subfamily 1 group I member 2 (Homo sapiens), sequence (O75469 whole entry, looked up): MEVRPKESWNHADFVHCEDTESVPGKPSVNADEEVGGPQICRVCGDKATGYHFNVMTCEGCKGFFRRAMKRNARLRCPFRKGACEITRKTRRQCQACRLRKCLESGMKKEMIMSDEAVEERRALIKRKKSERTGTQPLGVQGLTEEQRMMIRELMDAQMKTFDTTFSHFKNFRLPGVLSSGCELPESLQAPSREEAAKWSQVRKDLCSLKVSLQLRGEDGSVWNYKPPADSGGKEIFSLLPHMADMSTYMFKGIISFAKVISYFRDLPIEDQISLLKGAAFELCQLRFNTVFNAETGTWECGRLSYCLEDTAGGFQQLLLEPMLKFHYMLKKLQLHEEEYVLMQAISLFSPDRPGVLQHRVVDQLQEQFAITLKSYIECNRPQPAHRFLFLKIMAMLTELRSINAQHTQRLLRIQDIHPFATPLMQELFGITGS
# Progesterone receptor (Homo sapiens), sequence (P06401 whole entry, looked up): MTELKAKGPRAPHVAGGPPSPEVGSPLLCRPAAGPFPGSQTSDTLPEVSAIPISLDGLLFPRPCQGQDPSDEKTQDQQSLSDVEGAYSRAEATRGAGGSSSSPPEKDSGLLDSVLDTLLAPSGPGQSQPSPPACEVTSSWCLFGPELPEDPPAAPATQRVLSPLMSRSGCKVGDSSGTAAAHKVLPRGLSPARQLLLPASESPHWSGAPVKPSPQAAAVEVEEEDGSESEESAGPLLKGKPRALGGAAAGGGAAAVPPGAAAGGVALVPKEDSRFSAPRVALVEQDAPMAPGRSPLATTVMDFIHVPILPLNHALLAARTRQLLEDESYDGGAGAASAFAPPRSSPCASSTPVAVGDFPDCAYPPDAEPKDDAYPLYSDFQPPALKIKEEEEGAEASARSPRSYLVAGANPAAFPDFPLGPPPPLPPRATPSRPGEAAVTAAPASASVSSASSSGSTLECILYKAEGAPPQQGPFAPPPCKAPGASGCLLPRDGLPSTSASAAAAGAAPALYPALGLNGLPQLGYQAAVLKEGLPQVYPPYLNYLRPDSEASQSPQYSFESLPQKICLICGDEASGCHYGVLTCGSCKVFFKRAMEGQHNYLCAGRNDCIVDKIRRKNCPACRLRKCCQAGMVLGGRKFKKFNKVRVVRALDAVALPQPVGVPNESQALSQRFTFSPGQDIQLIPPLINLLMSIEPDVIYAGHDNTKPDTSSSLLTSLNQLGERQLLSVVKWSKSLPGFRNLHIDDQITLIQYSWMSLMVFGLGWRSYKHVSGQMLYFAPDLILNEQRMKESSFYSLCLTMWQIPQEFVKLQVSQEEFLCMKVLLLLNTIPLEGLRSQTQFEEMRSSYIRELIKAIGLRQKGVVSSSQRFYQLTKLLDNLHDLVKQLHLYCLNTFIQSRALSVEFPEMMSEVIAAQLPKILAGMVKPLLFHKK
# Thyrotropin-releasing hormone receptor (Homo sapiens), sequence (P34981 whole entry, looked up): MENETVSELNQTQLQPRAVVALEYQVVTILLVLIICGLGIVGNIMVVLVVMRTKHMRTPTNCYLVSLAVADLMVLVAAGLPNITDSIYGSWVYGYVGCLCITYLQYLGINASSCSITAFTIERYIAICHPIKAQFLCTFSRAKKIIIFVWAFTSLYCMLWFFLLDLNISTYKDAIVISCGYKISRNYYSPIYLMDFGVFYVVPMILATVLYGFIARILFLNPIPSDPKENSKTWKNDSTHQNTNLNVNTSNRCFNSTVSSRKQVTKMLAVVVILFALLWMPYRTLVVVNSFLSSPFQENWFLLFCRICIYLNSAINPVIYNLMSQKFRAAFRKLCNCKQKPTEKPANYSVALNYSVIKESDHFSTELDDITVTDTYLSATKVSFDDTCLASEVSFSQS
# Nuclear receptor subfamily 1 group I member 2 (Rattus norvegicus), sequence (Q9R1A7 whole entry, looked up): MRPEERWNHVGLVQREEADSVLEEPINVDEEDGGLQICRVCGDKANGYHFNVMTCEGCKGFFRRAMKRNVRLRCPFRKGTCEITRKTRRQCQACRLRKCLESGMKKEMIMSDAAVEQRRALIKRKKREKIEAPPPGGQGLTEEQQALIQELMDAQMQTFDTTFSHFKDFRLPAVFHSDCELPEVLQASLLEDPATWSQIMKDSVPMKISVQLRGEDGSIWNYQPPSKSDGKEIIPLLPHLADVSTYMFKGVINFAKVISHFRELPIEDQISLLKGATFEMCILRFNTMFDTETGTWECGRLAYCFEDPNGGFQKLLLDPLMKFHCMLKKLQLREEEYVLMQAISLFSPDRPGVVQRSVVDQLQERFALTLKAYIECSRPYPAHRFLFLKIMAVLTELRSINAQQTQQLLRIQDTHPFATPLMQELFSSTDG
SMILES,outcome [1],Potency [2],Potency [3],Potency [4],outcome [5],outcome [6],outcome [7],outcome [8],outcome [9],Potency [10],Potency [11],Potency [12],outcome [13],Potency [14],Potency [15],max activation [16],Potency [17],outcome [18],outcome [19],outcome [20]
O=C(O)c1ccc(S(=O)(=O)N(Cl)Cl)cc1,inactive,inactive,inactive,inactive,inactive,inactive,inactive,inactive,inactive,inactive,inactive,inactive,inactive,inactive,inactive,4.13% (inactive),inactive,inactive,–,–
CC(=O)OCCOC(C)=O,inactive,inactive,inactive,inactive,inactive,–,–,inactive,inactive,inactive,inactive,inactive,inactive,inactive,inactive,–,–,–,inactive,–
c1ccc(Oc2ccccc2)cc1,inactive,inactive,inactive,inactive,inactive,–,–,inactive,inactive,inactive,inactive,inactive,inactive,inactive,inactive,–,–,–,inactive,inactive
c1ccc2c(c1)Cc1ccccc1-2,inactive,inactive,inactive,inactive,inactive,inactive,–,–,–,inactive,inactive,inactive,inactive,inactive,inactive,–,–,–,inactive,–
COCCOC(=O)c1ccccc1C(=O)OCCOC,inactive,inactive,inactive,inactive,inactive,–,–,inactive,inactive,inactive,inactive,inactive,inactive,inactive,inactive,–,–,–,inactive,inactive
CC(=O)CC(C)(C)O,inactive,inactive,inactive,inactive,inactive,inactive,–,inactive,inactive,inactive,–,inactive,inactive,inactive,inactive,–,–,–,–,inactive
CCOC(=O)n1ccn(C)c1=S,inactive,inactive,inactive,inactive,inactive,–,inactive,–,–,inactive,inactive,inactive,inactive,inactive,inactive,-4.98% (inactive),inactive,inactive,inactive,–
NCCCCCCN,inactive,inactive,inactive,inactive,inactive,–,inactive,inactive,inactive,inactive,inactive,2.75 µM (active) and 19.3 µM (active),inactive,inactive,inactive,–,–,–,inactive,inactive
C=C(C)C(=O)OCC(C)C,inactive,inactive,inactive,inactive,inactive,–,inactive,inactive,inactive,39.8 µM (active) and inactive,55.2 µM (active) and inactive,12.4 µM (active) and inactive,inactive,inactive,17.5 µM (active) and inactive,–,–,–,–,inactive
